According to PubChem BioAssay (NCATS):
Values joined by “and” are separate entries in the source; they are usually repeats but may differ in a detail not shown here. Identical values can stand only once. A number with no mark means an inactive call. Results filed as inconclusive are left out. Entries that show only a call come without a potency. Active and inactive are the calls of the source. Unless noted, calls follow the shape of the dose curve; as a rule, active = well fitted curve in the direction sought with a large enough effect; inconclusive = small, poorly fitted or top-dose-only effect, or another doubt; inactive = no such curve, though single readings can be large; an effect the other way counts as inactive or inconclusive.

Tests used:
[1] = Cellular Toxicity (caspase-3) Mesangial (AID 660);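 also: combined caspase 3 and 7 activity read by Caspase-Glo luminescence; cells exposed to compound for 16 h before the caspase read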
Outline: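 Caspase 3/7 activation measured by Caspase-Glo 3/7 luminescence (20 min, room temperature) following 16 h exposure of mesangial cells (1000/well); AC50 from Hill-equation fit, normalized to DMSO and 100 uM tamoxifen.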

[2] = Cellular Toxicity (caspase-3) N2a (AID 665);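 also: compound exposure lasted 16 h at 37 °C before readout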
Outline: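 Caspase-3/7 activation measured as luminescence from Caspase-Glo reagent (1 h, room temperature) after 16 h compound exposure of mouse N2a cells. AC50 values from Hill-equation concentration-response, scaled between DMSO and 10 uM staurosporine.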

[3] = Cellular Toxicity (caspase-3) NIH 3T3 (AID 666);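 also: caspase signal read after 16 h compound exposure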
Outline: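 Caspase-Glo 3/7 luminescence reported caspase activation in 1000 NIH 3T3 cells/well after 16 h compound exposure at 37 C. DMSO set basal and 100 uM tamoxifen set 100% stimulation; concentration-response modeled with the Hill equation for AC50.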

[4] = Cellular Toxicity (caspase-3) Renal Proximal Tubule (AID 667);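 also: cells exposed to compound for 16 hours at 37 °C before detection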
Outline: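 In qHTS format, rat primary proximal tubule cells seeded at 1000 per well are exposed to compounds for 16 hours at 37 °C. An increase in Caspase-Glo 3/7 luminescence indicates caspase activation.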

[5] = MultiTox-Fluor Cytotoxicity Assay - LYMP1-001 - Live Cells (AID 947)
[6] = Cell Viability - LYMP2-011 (AID 969); also: nearly all actives have a fitted effect of over 60% in size
Outline: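 Cytotoxicity qHTS with ATP content as read-out: lymphoblastoid cells (2500/well) exposed to compound for 24 h at 37 C, then luciferase luminescence measured. Concentration-response data fitted with the standard Hill equation to give AC50.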

[7] = Cell Viability - LYMP2-013 (AID 970); also: nearly all actives have a fitted effect of over 55% in size; also: potency is read from the fitted curve at half-maximal effect
Outline: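 qHTS cytotoxicity: ATP-dependent luminescence (CellTiter-Glo, 30 min room temperature) read after 24 h compound exposure at 37 C of 2500 LYMP2-013 lymphoblastoid cells per well. Concentration-response fitted with Hill equation to give AC50.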

[8] = Cell Viability - LYMP2-015 (AID 971); also: nearly all actives have a fitted effect of over 55% in size
Outline: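 Cytotoxicity readout: decrease in intracellular ATP (CellTiter-Glo luminescence) in 2500 LYMP2-015 lymphoblastoid cells/well after 24 h compound exposure at 37 C. Concentration-response data fitted with the standard Hill equation to give AC50.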

[9] = Cell Viability - LYMP2-021 (AID 974); also: nearly all actives have a fitted effect of over 55% in size; also: potency is read from the fitted curve at half-maximal effect
Outline: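 AC50 values come from Hill-equation fits to CellTiter-Glo luminescence (ATP content), read after 24 hour compound exposure at 37 C of 2500 LYMP2-021 lymphoblastoid cells/well; tetraoctylammonium bromide as positive control.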

[10] = Cell Viability - LYMP2-002 (AID 977); also: series mostly up to about 92 µM
Outline: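 Human lymphoblastoid cells, 2500/well, complete medium; 5 h 37 C settle; compound 24 h 37 C; CellTiter-Glo, 30 min RT; luminescence. Decrease in ATP = cytotoxicity; AC50 via Hill equation.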

[11] = Cell Viability - LYMP2-022 (AID 987); also: nearly all actives have a fitted effect of over 55% in size; also: potency is read from the fitted curve at half-maximal effect
Outline: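 Cytotoxicity read as decreased cellular ATP (CellTiter-Glo luminescence, 30 min room temperature) after 24 hours compound exposure of 2500 lymphoblastoid LYMP2-022 cells/well at 37 C. Concentration-response data fitted with standard Hill equation for AC50.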

[12] = target: Retinoic acid receptor RXR-alpha (Homo sapiens) (UniProt P19793); assay: qHTS assay for small molecule antagonists of retinoid X receptor alpha signaling (AID 588546; active = well fitted inhibition curve with a large enough effect in the signal ratio, with a control signal flat, not every such curve was filed as active; the % refers to the signal ratio;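 also: cells stimulated with 9-cis-retinoic acid as agonist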); conditions: HEK293T RXRa-UAS-bla, beta-lactamase ratio, antagonist mode
Outline: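 Beta-lactamase reporter inhibition, read as CCF4 fluorescence ratio (ex 405, em 460/530 nm) after 2 h at RT. HEK293T UAS-bla cells, 2500/well, were stimulated with 9-cis-RA at 500 or 100 nM final alongside test compound for 18 h at 37 C.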

[13] = qHTS assay for small molecule agonists of the antioxidant response element (ARE) signaling pathway measured by Nrf2-dependant transcriptional activity (AID 720636; active = well fitted curve in the direction sought with a large enough effect in the repeat runs; an effect the other way counts as inactive or inconclusive;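 also: HepG2 cells with an ARE-driven luciferase reporter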)
Outline: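 In HepG2 cells engineered with an Nrf2-responsive luciferase gene, ARE induction was quantified as luminescence after 16 hr compound treatment at 37 C.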

[14] = qHTS assay for cell viability of the p53RE-bla HCT-116 cell line (AID 743292); also: nearly all actives have a fitted effect of over 55% in size
Outline: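 Intracellular ATP of p53RE-bla HCT-116 cells measured by luciferase luminescence following 16 h compound incubation at 37 C; DMSO-only wells served as vehicle controls.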

[15] = Cell Viability - SK-N-SH (AID 435; calls by dose curve;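 also: potency is read from the fitted curve at half-maximal effect; compound exposure lasted 40 h at 37 °C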); conditions: SK-N-SH neuroblastoma cell viability qHTS
Outline: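 Cells seeded at 1500 per well and incubated 5 hr at 37 °C. Compound added, then 40 hr at 37 °C. CellTiter-Glo added, 20 min at room temperature, luminescence read.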

[16] = Cellular Toxicity (caspase-3) H-4-II-E (AID 663); conditions: Potency: caspase-3 activation;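 also: cells exposed to compound for 16 hr before readout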
Outline: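 H-4-II-E rat hepatoma, 1500 cells/well, 5 hr settle at 37 °C; compound 16 hr, 37 °C, complete medium; Caspase-Glo 3/7, 20 min RT; luminescence. DMSO = 0%, 100 uM tamoxifen = 100%; Hill-equation AC50.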

[17] = Cell Viability - LYMP2-009 (AID 968); also: nearly all actives have a fitted effect of over 55% in size; also: potency is read from the fitted curve at half-maximal effect
[18] = Cell Viability - LYMP2-006 (AID 978); also: series mostly up to about 92 µM; nearly all actives have a fitted effect of over 60% in size
Outline: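 Concentration-dependent loss of intracellular ATP in a human lymphoblastoid line after 24 hr treatment at 37 C was measured by CellTiter-Glo luminescence, with AC50 values obtained from standard Hill-equation modelling.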

[19] = Cell Viability - LYMP2-024 (AID 988); also: nearly all actives have a fitted effect of over 60% in size
Outline: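 Cytotoxicity was taken as a decrease in ATP (CellTiter-Glo luminescence) after 24 hr compound exposure at 37 C of LYMP2-024 lymphoblastoid cells, 2500 cells/well. Concentration-response data were fitted to the Hill equation to give AC50.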

[20] = Cell Viability - HUV-EC-C (AID 542);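 also: cells exposed to compound for 40 hours; nearly all actives have a fitted effect of over 35% in size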
Outline: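 CellTiter-Glo luminescence measured ATP loss in HUV-EC-C cells (1000/well) after 40 hr compound exposure at 37 °C, in complete culture medium. Concentration-response data were Hill-fitted to give AC50.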

Chain of Retinoic acid receptor RXR-alpha (Homo sapiens) (P19793 whole entry, looked up): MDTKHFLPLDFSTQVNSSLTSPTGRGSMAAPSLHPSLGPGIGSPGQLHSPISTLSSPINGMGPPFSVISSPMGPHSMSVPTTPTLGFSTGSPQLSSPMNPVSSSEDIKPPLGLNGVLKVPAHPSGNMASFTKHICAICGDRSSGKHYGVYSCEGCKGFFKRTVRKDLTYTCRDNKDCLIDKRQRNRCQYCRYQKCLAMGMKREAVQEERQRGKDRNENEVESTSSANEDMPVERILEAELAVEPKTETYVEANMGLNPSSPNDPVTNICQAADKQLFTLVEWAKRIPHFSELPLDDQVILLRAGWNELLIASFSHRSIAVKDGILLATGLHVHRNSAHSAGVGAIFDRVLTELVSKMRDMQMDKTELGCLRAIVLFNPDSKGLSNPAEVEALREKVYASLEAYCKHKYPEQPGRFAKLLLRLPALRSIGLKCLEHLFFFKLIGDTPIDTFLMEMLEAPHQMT

SMILES | outcome [1] | outcome [2] | Potency [3] | outcome [4] | outcome [5] | Potency [6] | Potency [7] | Potency [8] | Potency [9] | Potency [10] | Potency [11] | max response [12] | Potency [13] | Potency [14] | Potency [15] | Potency [16] | Potency [17] | Potency [18] | Potency [19] | Potency [20]
O=C(Cl)c1ccccc1F | inactive | inactive | inactive | inactive | inactive | inactive | inactive | inactive | inactive | inactive | inactive | 13.4% | inactive | inactive |  |  |  |  |  | 
CCOC(=O)CC(SP(=O)(OC)OC)C(=O)OCC (centres undefined) | inactive | inactive | inactive | inactive | inactive | inactive | inactive | inactive | inactive |  | inactive | -24.2% and 2.64% | inactive |  | > 92 µM | inactive | inactive | inactive | inactive | 
C=C(Cl)CSC(=S)N(CC)CC | inactive | inactive | inactive | inactive | inactive | inactive | inactive | inactive |  | inactive |  | 1.31% | inactive | inactive | > 92 µM | inactive |  |  |  | inactive
O=NN1CCCCC1 | inactive | inactive | inactive |  |  | inactive | inactive | inactive | inactive | inactive | inactive | 14.4% |  | inactive |  |  | inactive | inactive | inactive | inactive
Oc1ccc(Cl)c(Cl)c1 | inactive |  | inactive | inactive | inactive | inactive | inactive | inactive | inactive |  | inactive | -1% | inactive | inactive | > 92 µM | inactive |  | inactive | inactive | 
O=C(Cc1ccccc1)OCc1ccccc1 | inactive | inactive | inactive | inactive | inactive | inactive | inactive | inactive | inactive | inactive | inactive | -5.19% | inactive |  | > 92 µM | inactive | inactive |  | inactive | 
CC(C)(C)c1ccccc1O | inactive |  |  | inactive | inactive | inactive | inactive | inactive | inactive | inactive | inactive | 2.54% and -7.07% | inactive | inactive |  | inactive | inactive | inactive | inactive | inactive
CCCCCOC(=O)c1ccccc1C(=O)OCCCCC | inactive | inactive |  | inactive | inactive | inactive | inactive | inactive | inactive | inactive | inactive | -6.11% | inactive | inactive | > 92 µM | inactive | inactive | inactive | inactive | inactive
C=CC=O |  | inactive | inactive |  | inactive |  | inactive | inactive | inactive | inactive | inactive |  | inactive | inactive |  |  | inactive | inactive |  | inactive
O=[N+]([O-])c1ccc(Cl)cc1 | inactive |  | inactive | inactive | inactive | inactive | inactive | inactive | inactive | inactive | inactive | 5.21% and -2.59% | inactive | inactive | > 92 µM | inactive | inactive | inactive | inactive | inactive
ClCCBr | inactive |  | inactive | inactive | inactive | inactive | inactive | inactive | inactive | inactive | inactive | -1.05% |  |  |  |  |  | inactive | inactive | inactive
CCC/C=N/O |  |  | inactive | inactive | inactive | inactive |  | inactive | inactive | inactive | inactive | -0.259% | inactive | inactive |  | inactive | inactive | inactive | inactive | 
O=C(O)C(Cl)(Cl)Br | inactive | inactive |  | inactive | inactive | inactive | inactive | inactive | inactive | inactive | inactive | 1% | inactive | inactive |  | inactive | inactive | inactive |  | 
c1ccc(P(c2ccccc2)c2ccccc2)cc1 |  | inactive |  | inactive | inactive |  | inactive |  | inactive | inactive | inactive | 14.4% | inactive |  | > 92 µM | inactive | inactive | inactive | inactive | inactive
ClP(Cl)(Cl)(Cl)Cl | inactive | inactive | inactive | inactive | inactive | inactive | inactive | inactive | inactive | inactive | inactive | -15.7% |  | inactive |  | inactive | inactive | inactive | inactive | inactive
O=S(=O)(Cl)c1ccccc1 | inactive | inactive |  | inactive | inactive | inactive | inactive | inactive | inactive | inactive | inactive |  | inactive | inactive |  | inactive | inactive |  | inactive | inactive
Cc1ccc2c(C)cccc2c1 |  | inactive | inactive | inactive |  | inactive | inactive | inactive |  | inactive | inactive |  |  |  |  | inactive | inactive | inactive | inactive | inactive
CCCN(CCC)c1c([N+](=O)[O-])cc(C(F)(F)F)cc1[N+](=O)[O-] | inactive | inactive |  | inactive |  | inactive |  |  | inactive |  | inactive | 0.285% and -10.3% |  |  | > 92 µM | inactive | inactive | inactive | inactive | inactive
[N-]=[N+]=[N-] | inactive | inactive | inactive | inactive |  | inactive | inactive | inactive | inactive | inactive |  | 13.8% | inactive |  | > 92 µM | inactive | inactive | inactive | inactive | inactive
Nc1c(Cl)cc([N+](=O)[O-])cc1Cl | inactive | inactive | inactive | inactive | inactive | inactive | inactive | inactive | inactive | inactive |  | 5.54% and -6.63% | inactive | inactive |  | inactive | inactive | inactive | inactive | inactive
Brc1cccc(-c2ccccc2)c1 | inactive | inactive | inactive | inactive | inactive | inactive |  | inactive | inactive |  | inactive |  | inactive | inactive |  | inactive | inactive | inactive | inactive | 
C=CC(=O)OCCN(C)C | inactive |  | inactive | inactive | inactive |  | inactive | inactive |  | inactive |  |  | inactive | inactive | > 92 µM | inactive | inactive | inactive | inactive | 
ClCC(Cl)Cl | inactive | inactive |  | inactive | inactive | inactive | inactive |  | inactive | inactive | inactive | 7.8% | inactive | inactive | > 92 µM | inactive | inactive | inactive |  | inactive
Cc1ccc(N)c(N)c1 | inactive | inactive | inactive | inactive |  |  | 39.8 µM (active) |  | 31.6 µM (active) |  | 12.6 µM (active) | -10.9% |  | inactive | > 92 µM |  | 25.1 µM (active) |  |  | inactive
Oc1cccc(Cl)c1Cl | inactive | inactive | inactive | inactive | inactive |  | inactive | inactive | inactive | inactive | inactive | -5.77% | inactive | inactive |  | inactive | inactive | inactive | inactive | inactive
Clc1cccc(Cl)c1Cl | inactive | inactive | inactive | inactive |  | inactive | inactive | inactive | inactive | inactive |  | 1.17% and -4.41% | inactive | inactive | > 92 µM |  | inactive | inactive | inactive | 
Nc1ccc(Oc2ccc(N)cc2)cc1 | inactive | inactive |  |  |  | inactive |  | inactive | inactive |  | inactive | 4.6% and -3% | inactive |  |  |  | inactive | inactive | inactive | inactive
CCCCCC[N+](=O)[O-] | inactive | inactive | inactive | inactive | inactive |  | inactive | inactive | inactive | inactive | inactive |  | inactive | inactive | > 92 µM | inactive | inactive | inactive | inactive | inactive
